Screening results deposited in PubChem BioAssay by Buhrlage Lab, Dana-Farber Cancer Institute and Novartis Institutes for BioMedical Research (Cambridge, Mass).
USP8 block: human USP8 deubiquitinase inhibition; P40818; purified USP8, Ub-rhodamine cleavage fluorescence, 30 min; inhibition, % at 20 µM; 47,000 compounds, 4.2% hits
USP28 block: blocks human USP28 ubiquitin-rhodamine cleavage | Q96RU2 | purified USP28, Ub-rhodamine cleavage fluorescence, 30 min | inhibition, % at 25 µM | 47,000 compounds, 3% hits
USP30 inh: inhibitors of human USP30 deubiquitinase. Q70CQ3. purified USP30, Ub-rhodamine cleavage fluorescence. inhibition, % at 25 µM. 47,000 compounds, 5.3% hits
USP10 inh: human USP10 deubiquitinase inhibition | Q14694 | purified USP10, Ub-rhodamine fluorescence, 60 min | inhibition, % at 20 µM | 47,000 compounds, 1.1% hits | AID 1645856
USP17 inh: inhibitors of human USP17 deubiquitinase | purified USP17, Ub-rhodamine cleavage fluorescence, 3 h | inhibition, % at 50 µM | 47,000 compounds, 6.5% hits | AID 1645855
* = called active by the depositor; i = inactive; . = no result given. Hits are enriched below; roughly 14% of the tested compounds scored in any of these assays. Cut-off read from the data, not from the text of the source: active = inhibition above about 30%; inactive = the rest.

SMILES | USP8 block | USP28 block | USP30 inh | USP10 inh | USP17 inh
O=S(=O)(Cc1ccc(Cl)cc1)N1CCc2nc[nH]c2C1 | 1.7 | . | . | -0.9 | -6.1
COc1ccccc1CNC(=O)Cn1c(=O)c2c(ncn2CC(C)C)n(Cc2ccccc2)c1=O | 26.3 | 18.3 | 31.3* | 8.7 | 18.6
Cc1cn(C)c(C2CCCN2C(=O)c2ccc3n[nH]nc3c2)n1 (configuration not stated) | 2.2 | -5.2 | -7.2 | -0.8 | -6.2
Fc1ccc(Cn2ccc(-c3cnc(-c4ccccc4)s3)n2)cc1 | 14.5 | 61.9* | 10.9 | 9.1 | 12.8
O=C1NC2(CCN(S(=O)(=O)c3ccc(F)c(Cl)c3)CC2)Nc2ccccc21 | 3.8 | -7.2 | -1.9 | 1.9 | 49.9*
COc1cccc(CNc2ccc3c(cc2=O)[C@@H](NC(C)=O)CCc2cc(OC)c(OC)c(OC)c2-3)c1OC | -85.2 | -41.0 | -91.1 | -7.7 | -64.1
CC(C)OCCCn1c(=O)c2ccccc2n2c(CCC(=O)NCCc3c[nH]c4ccccc34)nnc12 | 18.6 | 17.9 | 28.2 | -0.6 | 37.2*
Cn1nc(C(=O)N2CCCC2)c2c1CN(Cc1cccc(C#N)c1)C2 | -161.8 | -8.1 | -13.1 | -2.4 | -32.5
COC(=O)c1ccc(C(=O)Nc2ccc3sccc3c2)cc1 | 30.7* | 8.5 | 26.7 | 6.5 | 22.5
O=C(CCCc1ccccc1)Nc1nnc(C2CC(=O)N(c3ccc(Cl)cc3)C2)s1 (configuration not stated) | 0.1 | 3.0 | 7.8 | 4.1 | 1.0
Cc1cccc(C(=O)N[C@@H]2C(=O)Nc3c(c(C)nn3C)[C@H]2c2cccc(C(F)(F)F)c2)c1 | -22.1 | 2.9 | -17.3 | -2.5 | -8.4
Cc1cccc(-n2ncc(C(=O)Nc3cccc(F)c3)c2-n2cccc2)c1 | 15.1 | 16.1 | 33.8* | 5.0 | 11.0
CC(C)n1nccc1-c1cnc(CC2CCN(S(C)(=O)=O)C2)cn1 (configuration not stated) | -35.8 | -9.9 | -16.7 | 0.0 | -10.4
Cc1cc(C(=O)CN2CCN(Cc3ccc4c(c3)OCO4)CC2)c(C)n1-c1ccc2c(c1)OCO2 | 21.1 | 18.1 | -15.6 | -8.3 | 54.6*
Cc1ccc(-c2c3c4n(c(-c5ccc(Cl)c(Cl)c5)cn4c2C(=O)NC2CCCCC2)CCCC3)cc1 | 43.8* | -28.1 | -90.7 | -4.3 | -2.4
CCN1CCN(c2ccc(NC(=O)c3cc(C)ccc3C)cn2)C1=O | -20.2 | 3.4 | -6.8 | -4.6 | 0.1
COc1cc(COc2ccc3c(C)c(CC(=O)N4CC[C@@]5(O)CCCC[C@H]5C4)c(=O)oc3c2C)cc(OC)c1OC | -4.9 | 10.1 | 50.2* | 3.9 | 48.2*
Cc1c(CC(=O)Nc2nn[nH]n2)c(=O)oc2cc3c(cc12)CCC1(CCCCC1)O3 | -253.1 | 20.7 | 57.5* | 21.3 | -0.1
COc1ccc(F)cc1S(=O)(=O)N1CCCC(c2nnc(C(F)(F)F)o2)C1 (configuration not stated) | 7.5 | 2.5 | 13.4 | 0.1 | 0.1
O=C(NCc1ccccc1)C(Cc1ccccc1)NS(=O)(=O)c1ccc2c(c1)OCCO2 (configuration not stated) | 30.7* | 56.4* | 52.3* | 9.7 | 86.4*
Cc1ccc(-c2ccc(N3CCOCC3)nn2)cc1S(=O)(=O)N1CCOCC1 | -7.9 | -6.5 | i | -2.8 | .
CN1C[C@@]23CN(C(=O)c4ccc(Cl)cc4)C[C@@H](C[C@@H]2S1(=O)=O)O3 | 9.1 | 1.8 | 1.6 | 1.7 | 5.7
Cc1ccc(CNC(=O)CN2C(=O)c3ccccc3C2c2c(-c3ccccc3)[nH]c3ccccc23)o1 (configuration not stated) | 22.5 | 4.0 | -15.2 | -9.8 | 36.6*
COc1ccc(C)cc1NC(=O)COc1ncnc2ccccc12 | 0.2 | 14.4 | 9.0 | 0.8 | -0.5
Cc1oncc1C(=O)N1CC[C@H]2CO[C@H](CN3CCOCC3)[C@H]2C1 | -140.9 | 17.3 | 30.2* | -0.1 | 6.2
SMILES | USP8 block | USP28 block | USP30 inh | USP10 inh | USP17 inh
CC(=O)Nc1ccc(S(=O)(=O)N2CCC(C(=O)NCCc3ccc(Cl)cc3)CC2)cc1 | 14.1 | 22.2 | 33.9* | -2.7 | 18.1
CS(=O)(=O)c1cc(C(=O)N2CCCC2c2ccccc2)ccc1Cl (configuration not stated) | 1.9 | -2.5 | -1.0 | 0.0 | -10.6
COc1ccc(NC(=O)CSc2nnc(-c3cc4ccccc4n3C)o2)cc1 | 27.0 | 9.2 | 11.5 | 25.7 | 17.1
CC(=O)Nc1cc(-c2cccc(O)c2)cn2c(-c3cnn(C)c3)cnc12 | -9.0 | 13.5 | 36.2* | -5.2 | 61.5*
Cc1nc(NCc2ccccc2)ncc1C(=O)NCc1ccc2c(c1)OCO2 | 1.2 | -9.5 | -238.4 | -1.4 | 3.1
O=S(=O)(c1ccccc1)N1CCN2C[C@@H](CO)[C@H](c3ccccc3)[C@H]2C1 | -1.7 | 7.1 | 20.4 | -3.3 | 10.9
CC(C)(C)NC(=O)COC(=O)C1(c2cccc(F)c2)CCCC1 | 3.4 | -9.8 | 11.0 | 0.3 | -1.5
CCn1cc(CN2CCC(C(=O)Nc3ccccc3-c3cccc(OC)c3)CC2)cn1 | -4.7 | . | . | -2.5 | -11.2
Cc1cc(=O)oc2cc(OCC(=O)NCc3ccccn3)ccc12 | 0.4 | 10.6 | 19.5 | 0.7 | 11.9
CCOc1ccc2c(c1)c(=O)c(C(=O)c1ccc(C)cc1)cn2CC(=O)Nc1ccc(OC)c(OC)c1 | 86.6* | 40.2* | 70.4* | 48.2* | 36.2*
Cc1ccc(C)c(S(=O)(=O)N2CCC3(CC2)NC(=O)c2ccccc2N3)c1 | 20.0 | 5.1 | 19.6 | -2.6 | 58.6*
Cc1ccc(C)c(Cn2nnc3c(=O)[nH]c(C4CCN(S(=O)(=O)c5ccc(S(=O)(=O)NC6CCCC6)cc5)CC4)nc32)c1 | -17.9 | 20.9 | -0.7 | 29.8 | -7.8
CC(C)n1cnc2c(-c3ccccc3)cn(CC(=O)NCc3ccccc3)c2c1=O | 0.2 | -14.1 | -48.2 | -10.4 | 35.7*
O=C(c1cn(-c2ccc(F)cc2)nn1)N1CCCC1 | -0.2 | -7.8 | -21.5 | 2.7 | -10.1
O=C(CCCC(=O)c1ccccc1)Nc1cc(Cl)ccc1O | -8.4 | -18.6 | -51.0 | 1.4 | .
CCC1=C(c2ccc(C)cc2)S(=O)(=O)NC1=NCC(=O)NC(C)c1ccccc1 (configuration not stated) | 0.0 | 7.0 | 14.1 | 5.6 | 54.4*
CC(=O)N1Cc2c(C(=O)Nc3ccc(C)cc3)c3cccnc3n2CC1C (configuration not stated) | 5.4 | -24.5 | -47.5 | -0.8 | -14.4
COCCn1ccc2nc(C)c(C(=O)Nc3ccc4c(c3)OCCO4)cc2c1=O | 1.5 | 0.6 | 36.3* | -0.1 | 51.0*
Cc1nn(-c2nc3ccccc3[nH]2)c2c1C(c1cccc(F)c1)CC(=O)N2 (configuration not stated) | 19.5 | -8.3 | -3.6 | 14.2 | -1.8
COc1cccc(Cn2nc(C(=O)O)c3ccccc3c2=O)c1 | -13.9 | 38.3* | 2.5 | -7.7 | -11.8
Cc1[nH]c2ccccc2c1CCNC(=O)c1cc2cc(Cl)ccc2oc1=O | 56.0* | 8.5 | 1.9 | -3.2 | 22.8
COc1cc(=O)c(C(=O)Nc2ccc(C#N)cc2)nn1-c1cccc(F)c1 | 61.8* | 42.8* | -0.1 | 9.2 | 64.5*
